# Reference: PMC10726135, “HNF4α isoforms regulate the circadian balance between carbohydrate and lipid metabolism in the liver”
# Whole data set: some 18,000 sequences, median “log2 normalized intensity” near 0.36, cut for the highest 2% near 7.3. What follows is part of a selection rich in the highest values, with near analogues and random picks from the rest.
# Molecular target: T1, HNF4alpha8 (COS-7 nuclear extract) (Homo sapiens, UniProt P41235-5 1-452)
# T1 sequence: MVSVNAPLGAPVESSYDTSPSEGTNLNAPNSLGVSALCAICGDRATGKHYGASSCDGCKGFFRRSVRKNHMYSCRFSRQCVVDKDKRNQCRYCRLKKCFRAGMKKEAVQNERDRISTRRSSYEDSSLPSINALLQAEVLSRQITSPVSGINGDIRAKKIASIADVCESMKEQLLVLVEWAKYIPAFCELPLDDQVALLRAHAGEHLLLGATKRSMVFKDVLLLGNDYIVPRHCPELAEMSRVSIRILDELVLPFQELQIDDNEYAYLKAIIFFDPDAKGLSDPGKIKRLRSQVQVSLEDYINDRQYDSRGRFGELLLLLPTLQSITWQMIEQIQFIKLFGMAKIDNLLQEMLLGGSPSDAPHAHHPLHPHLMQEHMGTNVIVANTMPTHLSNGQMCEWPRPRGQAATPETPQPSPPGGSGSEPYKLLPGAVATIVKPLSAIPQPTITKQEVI
# Assay: protein-binding microarray; COS-7 nuclear extract on double-stranded Agilent 4x180k PBM; binding buffer, salt, pH and temperature not given in the material; high values mean tight binding
# Conditions: chain copies: 2; label: 3' end of strand 1 on the slide; dsDNA, one strand shown
# Outline: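 Double-stranded oligonucleotides of ~60 nt, representing ~44,000 test sequences in quadruplicate, made up a custom Agilent SurePrint G3 4x180k array. Nuclear extracts from COS-7 cells transiently transfected by CaPO4 with a human HNF4α isoform expression vector were applied, and bound HNF4α was imaged at 2-µm resolution on an Agilent G2565CA scanner. Binding signal refers to the background-corrected, normalized gProcessedSignal output of Agilent software.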
row,Sequence,binding signal [log2 normalized intensity]
1,CACCTGTGTCAACATGGACTTTGTTGTTTGGCCTAGGGAGATTAGAGTATCGGTCGA,4.99
2,CTGAGGTTAAAGTCCACATTCTTTAGCATAGCCTAGGGAGATTAGAGTATCGGTCGA,6.12
3,CATTTTTTTCCACCCTCCCCTCCCCCTCCTGCCTAGGGAGATTAGAGTATCGGTCGA,6.32
4,TACATTTTGCTCTGTTGTGTCAAAGGTCACGCCTAGGGAGATTAGAGTATCGGTCGA,7
5,AGATCCATTGCATGTGCATTTCACAATAGGGCCTAGGGAGATTAGAGTATCGGTCGA,0.639
6,TTAACACAAGTTATTACCGTGATGTTCGTTGCCTAGGGAGATTAGAGTATCGGTCGA,1.14
7,GGGGCCCCATCGACCTTTGCTCCCGACTCTGCCTAGGGAGATTAGAGTATCGGTCGA,8.88
8,CGACCCCTCGAGGCAACCTTTGACCTGGTAGCCTAGGGAGATTAGAGTATCGGTCGA,8.16
9,ACAGCAGTGGACTTTGACCTTGGCACTGAAGCCTAGGGAGATTAGAGTATCGGTCGA,9.68
10,CTGACCTCTTTTGGATTTTTCCATATCTGTGCCTAGGGAGATTAGAGTATCGGTCGA,1.57
11,CCCCACCCCCACTGCCTGACCCCAAGTAATGCCTAGGGAGATTAGAGTATCGGTCGA,7.09
12,TTCAGTCTTTGTCTTAGCCTGCTCTTTTCCGCCTAGGGAGATTAGAGTATCGGTCGA,1.12
13,TCTTTTGACCTTTGCCTCATTCTTATTGCCGCCTAGGGAGATTAGAGTATCGGTCGA,5.61
14,TCTGGTGCCAAGGAGCCTCTGCAACCTTTGGCCTAGGGAGATTAGAGTATCGGTCGA,3.43
15,ATTTTGGACTTTGTGCAAATGGAAAATTGTGCCTAGGGAGATTAGAGTATCGGTCGA,3.52
16,TGACTACCAGGTTCTGTACTTTGGAACCTGGCCTAGGGAGATTAGAGTATCGGTCGA,7.01
17,CTGGGGCCACCCTCCTCTCTGGGTCAAAGGGCCTAGGGAGATTAGAGTATCGGTCGA,5.36
18,AACTTTGTTTGAGTTCCAAAGTCCATGTTCGCCTAGGGAGATTAGAGTATCGGTCGA,7.61
19,AGAGCGATCAAAGGTCACAGAGACCACAGGGCCTAGGGAGATTAGAGTATCGGTCGA,5.89
20,AAACTTCCACTAACTTGAGTGTGCACCCTGGCCTAGGGAGATTAGAGTATCGGTCGA,1.93
21,GGGTTAGGCCTTTAGAGGATTTACTTATACGCCTAGGGAGATTAGAGTATCGGTCGA,0.821
22,AGGTGCAAAGTACATATTTACTTACCTTTTGCCTAGGGAGATTAGAGTATCGGTCGA,3.68

row,Sequence,binding signal [log2 normalized intensity]
1,ATTGGGTCCACACATTCCTAGACCTTTGACGCCTAGGGAGATTAGAGTATCGGTCGA,3.87
2,ATCCCCCACACCGAGATAGTAGAGATAGTGGCCTAGGGAGATTAGAGTATCGGTCGA,2.5
3,TGAATATGTACATGGACTTTGAACCAAGATGCCTAGGGAGATTAGAGTATCGGTCGA,8.87
4,TCCAAAATACGACCTTTGGACAGGGTGACGGCCTAGGGAGATTAGAGTATCGGTCGA,7.56
5,ACAGAAGAAGGAAAAGGCCTGACCTTTGCCGCCTAGGGAGATTAGAGTATCGGTCGA,5.58
6,TTTGTCACATTCCAGACTTTGTACAAGGGCGCCTAGGGAGATTAGAGTATCGGTCGA,3.1
7,TGGTATGCTAGAGTACTTGGACTTTAACCTGCCTAGGGAGATTAGAGTATCGGTCGA,9.56
8,CATTCTACCCCTGTGGTTGACCTTTAGTCTGCCTAGGGAGATTAGAGTATCGGTCGA,8.33
9,TTTTGCTCTGATCCTAGTCTTTGCCCCACTGCCTAGGGAGATTAGAGTATCGGTCGA,3.94
10,TCCTATTCGGTGCTGACCTTTGTTCACATTGCCTAGGGAGATTAGAGTATCGGTCGA,6.64
11,TGAGCCATCCTGAACAAATGTACTGGATATGCCTAGGGAGATTAGAGTATCGGTCGA,-0.391
12,GGAGTGTGGGGTGGTGTCAGGAGTACAGGTGCCTAGGGAGATTAGAGTATCGGTCGA,1.12
13,GCTCCTGTTCCTTTGTTACACTGGCTGCCCGCCTAGGGAGATTAGAGTATCGGTCGA,2.08
14,CTGGCAGCACCTGAAGAATTTGGACTTTGCGCCTAGGGAGATTAGAGTATCGGTCGA,8.33
15,TCACCAGGATGGGCCATGACCTTTACCCCCGCCTAGGGAGATTAGAGTATCGGTCGA,10
16,TCACAGTGTGGGGCAAATCTGAGGTCAAAGGCCTAGGGAGATTAGAGTATCGGTCGA,2.51
17,TTGGACAGGGTGACGTCATTGGAAATCCGAGCCTAGGGAGATTAGAGTATCGGTCGA,0.187
18,CATGTTTACTTTTGCAAGGTTTGTTCTTATGCCTAGGGAGATTAGAGTATCGGTCGA,1.87
19,CCCATCCGCAGTGGGAGAGCAAGGGTCAAGGCCTAGGGAGATTAGAGTATCGGTCGA,4.51
20,ACTAAAGGTTAAACATGTACTCTGTACTCCGCCTAGGGAGATTAGAGTATCGGTCGA,3.43
21,ATGTACATGGACTTTGAACCAAGATATGCTGCCTAGGGAGATTAGAGTATCGGTCGA,7.68
22,CCCTGAGTAGTTCTTCTGGTTAGTTTTTCAGCCTAGGGAGATTAGAGTATCGGTCGA,1.66

row,Sequence,binding signal [log2 normalized intensity]
1,TTGAGCTGGATGACCTTTGTCCTGGCACAAGCCTAGGGAGATTAGAGTATCGGTCGA,8
2,TACTGGTTGAATGGACGGACAGGTAACGTAGCCTAGGGAGATTAGAGTATCGGTCGA,0.899
3,GTGGAATTTGTGCTTATTTCCCATCAAGGAGCCTAGGGAGATTAGAGTATCGGTCGA,0.292
4,CCCCCTGTGATTACTTCCACTCTTGCAGATGCCTAGGGAGATTAGAGTATCGGTCGA,0.911
5,GGGGCCTAGCTTGTAAAGGGTAATCTGCTTGCCTAGGGAGATTAGAGTATCGGTCGA,-0.484
6,ACTTTGGACCTTTGTGTGTGTGTGTGTGTGGCCTAGGGAGATTAGAGTATCGGTCGA,3.49
7,AAGTCCAAAGTTCTTGGCCAGGCATGGAGAGCCTAGGGAGATTAGAGTATCGGTCGA,2.75
8,AGCAGCCTCAGTGGCTCACAAATGGAGTTTGCCTAGGGAGATTAGAGTATCGGTCGA,1.92
9,AGTGCCATGTAATCAAACTGAACTTTGAAAGCCTAGGGAGATTAGAGTATCGGTCGA,4.48
10,AAGAAGAGCTCAGTCACAGCAGTGGACTTTGCCTAGGGAGATTAGAGTATCGGTCGA,7.41
11,CAGGGGTCATCAGATAGATGGTCAGTGAACGCCTAGGGAGATTAGAGTATCGGTCGA,1.88
12,AACGGTTCAAAGGACAGACTTTGGACCTGGGCCTAGGGAGATTAGAGTATCGGTCGA,7.98
13,GGTTCTTCCACGACTCCCCCGCTCACCCCTGCCTAGGGAGATTAGAGTATCGGTCGA,5.08
14,CAACCTCTCCAATGCTATGCTTTTATTTAAGCCTAGGGAGATTAGAGTATCGGTCGA,-0.995
15,CTGTACCCTATGCACCCCACAGTGCTGTTTGCCTAGGGAGATTAGAGTATCGGTCGA,1.71
16,ATCAAAGGCTTCTAGAAGAGGTTAAAGACCGCCTAGGGAGATTAGAGTATCGGTCGA,1.58
17,GTCCTTCCCAAGTCCTGCATGTGTTCACACGCCTAGGGAGATTAGAGTATCGGTCGA,1.21
18,GCTGATGCAGAGGGTGCAAAGTTTTTAAAGGCCTAGGGAGATTAGAGTATCGGTCGA,1.28
19,CACAGCTGGACTTTGGCTGCAAAATTTGAAGCCTAGGGAGATTAGAGTATCGGTCGA,3.88
20,GTTTGCATTTTAACCTTTGGCTGGTAGAGCGCCTAGGGAGATTAGAGTATCGGTCGA,4.17
21,CAAATAAACCTTTGACCAATTGACCCTATCGCCTAGGGAGATTAGAGTATCGGTCGA,4.69
22,TGAAGCGACCCCTCGAGGCAACCTTTGACCGCCTAGGGAGATTAGAGTATCGGTCGA,9.25

row,Sequence,binding signal [log2 normalized intensity]
1,CTTACGGCCCTGTGGTGTTCGCTAAGATGTGCCTAGGGAGATTAGAGTATCGGTCGA,0.705
2,GGCATTCTGACCTTTGTCTCCAGGCAAACTGCCTAGGGAGATTAGAGTATCGGTCGA,5.6
3,CAACAGGTGTTAAAATAACGACCTTTGGGCGCCTAGGGAGATTAGAGTATCGGTCGA,6.57
4,TTGCCCTTTGCCCAACCCTCTCCCACTCCCGCCTAGGGAGATTAGAGTATCGGTCGA,4.93
5,GGTTCAAAGGTCATTTCTGCTTGCAACCAAGCCTAGGGAGATTAGAGTATCGGTCGA,5.81
6,GTATTAACATGTAAATATGACCTTTGCTTTGCCTAGGGAGATTAGAGTATCGGTCGA,7.1
7,GGGAAGCAGTGAGGGTGGGTTCAAAGGTCAGCCTAGGGAGATTAGAGTATCGGTCGA,8.86
8,CTGCCCAGACCTTATCTTGCATTTCTTCAGGCCTAGGGAGATTAGAGTATCGGTCGA,0.246
9,CTCTTAGTATTACCATGTCCTGTGATTAAGGCCTAGGGAGATTAGAGTATCGGTCGA,1.16
10,GTAACCTTTGCCCCCCAAGTTGAAGCCATCGCCTAGGGAGATTAGAGTATCGGTCGA,5.74
11,GATTGGACTTTGGCCTGTGAATCCACATTCGCCTAGGGAGATTAGAGTATCGGTCGA,6.47
12,ACTTTGCCTTTTGGCTAAAGTCCAAATTCCGCCTAGGGAGATTAGAGTATCGGTCGA,6.01
13,ATTTGGACTTTTACTCTTAGAGATAATGGGGCCTAGGGAGATTAGAGTATCGGTCGA,2.47
14,GAACTCTGACCTTTGCCCCCAGCCTCTCACGCCTAGGGAGATTAGAGTATCGGTCGA,9.22
15,CAGCTGTTATCTCTTTTGTGATAGAATGAAGCCTAGGGAGATTAGAGTATCGGTCGA,1.89
16,TACTGGGGATGGACTTTGGCCCTCAGCCCAGCCTAGGGAGATTAGAGTATCGGTCGA,9.48
17,TCCGCTTGCCTGAGGGTCATGACTAAAGCAGCCTAGGGAGATTAGAGTATCGGTCGA,1.13
18,ACTACATTTCCAAGACCTCTTTGCGGATAGGCCTAGGGAGATTAGAGTATCGGTCGA,-0.337
19,TTTTCAACATATACTTTGAACTTGTTTTTTGCCTAGGGAGATTAGAGTATCGGTCGA,2.56
20,TATTTACATACCTTAGGCTGTGCATATTGGGCCTAGGGAGATTAGAGTATCGGTCGA,0.994
